From PubChem BioAssay (EPA / NIEHS) come the findings set out here.

The target of assay [1] is human RAR-related Orphan Receptor gamma (RORg), RORC (gene 6097) (UniProt P51449). The experiment in a line: ATG_RORg_TRANS: Attagene TRANS-FACTORIAL HepG2 Assay for human RAR-related Orphan Receptor gamma (RORg) (AID 2283011). The method in brief:
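Reporter transcripts from a transfected RORg-GAL4 chimera in HepG2 cells were quantified 24 h after dosing by RT-PCR, 6-FAM labelling, HpaI digestion and capillary electrophoresis; increases over DMSO baseline were fitted.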

In assay [2] the target is Retinoic acid receptor RXR-alpha (Homo sapiens) (UniProt P19793). The experiment in a line: ATG_RXRa_TRANS: Attagene TRANS-FACTORIAL HepG2 Assay for human Retinoid X Receptor alpha (RXRa) (AID 2283012). The gist of the method:
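Chimeric NR-GAL4 trans-activation in HepG2, 24 h treatment; reporter transcripts quantified by fluorescence on capillary electrophoresis, analysed for upward change from DMSO.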

Assay [3] concerns the target human Retinoid X Receptor beta (RXRb), RXRB (gene 6257) (UniProt P28702). The experiment in a line: ATG_RXRb_TRANS: Attagene TRANS-FACTORIAL HepG2 Assay for human Retinoid X Receptor beta (RXRb) (AID 2283013). The gist of the method: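 After a 24 h incubation with test chemical, transfected HepG2 cells carrying NR-Gal4 fusions and GAL4-UAS reporter transcription units yield RNA whose reporter cDNA is FAM-labelled, HpaI-cut and sized by capillary electrophoresis; increases over DMSO are scored.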

Assay [4] has as its target human Thyroid Receptor alpha (THRa1), THRA (gene 7067) (UniProt P10827). The experiment in a line: ATG_THRa1_TRANS: Attagene TRANS-FACTORIAL HepG2 Assay for human Thyroid Receptor alpha (THRa1) (AID 2283014). The method in brief:
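Transcripts from GAL4-UAS-driven reporters, measured after 24 h compound exposure by RT-PCR plus capillary electrophoresis of 6-FAM-labeled fragments, were fitted for gain of signal relative to DMSO. Cells: transiently transfected HepG2 expressing NR-Gal4 chimeras.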

Read-out in assay [5]: E-selectin (Homo sapiens) (UniProt P16581)
Put plainly: BSK_3C_Eselectin: BioMAP Diversity Plus: 3C Assay for Eselectin Biomarker Activity (AID 2283015; active means hit-call score of the fitted dose curve at least 0.9, where 1 is the maximum; inactive means score below 0.9;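 on outcome: cell surface E-selectin protein quantified by ELISA 24 h after dosing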). The note with it: primary human endothelial cells (HUVEC); actives raise or lower the signal. The gist of the method: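 E-selectin ELISA readout, fitted bidirectionally relative to DMSO, taken 24 h post-dosing in HUVEC cultures of the 3C system. Overt cytotoxicity tracked with sulforhodamine B staining of parallel wells.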

Read-out in assay [6]: Interleukin-1 alpha (IL1a), IL1A (gene 3552)
Put plainly: BSK_BE3C_IL1a: BioMAP Diversity Plus: BE3C Assay for Interleukin-1 alpha (IL1a) Biomarker Activity (AID 2283016; active means hit-call score of the fitted dose curve at least 0.9, where 1 is the maximum; inactive means score below 0.9). The settings on record: primary human bronchial epithelial cells; actives raise or lower the signal. The gist of the method:
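Measured in human lung primary bronchial epithelial cells: IL-1a by ELISA at 24 h after dosing, with bidirectional fitting against DMSO.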

Read-out in assay [7]: Monocyte Chemoattractant Protein-1 (MCP1), CCL2 (gene 6347)
Put plainly: BSK_3C_MCP1: BioMAP Diversity Plus: 3C Assay for Monocyte Chemoattractant Protein-1 (MCP1) Biomarker Activity (AID 2283017; active means hit-call score of the fitted dose curve at least 0.9, where 1 is the maximum; inactive means score below 0.9). The note with it: primary human endothelial cells (HUVEC); actives raise or lower the signal. The gist of the method:
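MCP-1 was measured by ELISA 24 h after dosing in primary HUVEC 3C cultures and fitted in both directions relative to DMSO; cytotoxicity was checked by SRB total-protein staining in parallel wells.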

Read-out in assay [8]: Human Leukocyte Antigen - DR isotype (HLADR), HLA-DRA (gene 3122)
Put plainly: BSK_3C_HLADR: BioMAP Diversity Plus: 3C Assay for Human Leukocyte Antigen - DR isotype (HLADR) Biomarker Activity (AID 2283019; active means hit-call score of the fitted dose curve at least 0.9, where 1 is the maximum; inactive means score below 0.9;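 on outcome: ELISA of cell-surface HLA-DR on HUVEC 24 h after dosing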). The settings on record: primary human endothelial cells (HUVEC); actives raise or lower the signal. The gist of the method: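 Bidirectional fitting against DMSO was applied to the HLA-DR ELISA signal from human umbilical vein endothelial cells, 24 h post-dose. Cytotoxicity came from parallel SRB total-protein staining; 3C proliferation was counted by SRB at 48 h.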

Read-out in assay [9]: Interleukin-8 (IL8), CXCL8 (gene 3576)
Put plainly: BSK_3C_IL8: BioMAP Diversity Plus: 3C Assay for Interleukin-8 (IL8) Biomarker Activity (AID 2283020; active means hit-call score of the fitted dose curve at least 0.9, where 1 is the maximum; inactive means score below 0.9). The settings on record: primary human endothelial cells (HUVEC); actives raise or lower the signal. The gist of the method:
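Using DMSO-treated wells as the baseline, bidirectional curve fitting was applied to ELISA-measured IL-8 from human umbilical vein endothelial cultures sampled 24 h after compound addition.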

Read-out in assay [10]: Monokine induced gamma interferon (MIG), CXCL9 (gene 4283)
Put plainly: BSK_3C_MIG: BioMAP Diversity Plus: 3C Assay for Monokine induced gamma interferon (MIG) Biomarker Activity (AID 2283021; active means hit-call score of the fitted dose curve at least 0.9, where 1 is the maximum; inactive means score below 0.9). The note with it: primary human endothelial cells (HUVEC); actives raise or lower the signal. The method in brief: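 ELISA-measured MIG in dosed HUVEC 3C cultures at 24 h, analysed by bidirectional fitting with DMSO defining baseline activity.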

Each structure is given as a SMILES string. Inconclusive results are not listed. Activity calls are given as the source filed them. How the source made its calls, unless noted: active means hit-call score of the fitted dose curve at least 0.9, where 1 is the maximum; inconclusive means response in the unintended direction; inactive means score below 0.9.

Chain of Retinoic acid receptor RXR-alpha (Homo sapiens) (P19793 whole entry, looked up, the tested form may be a part): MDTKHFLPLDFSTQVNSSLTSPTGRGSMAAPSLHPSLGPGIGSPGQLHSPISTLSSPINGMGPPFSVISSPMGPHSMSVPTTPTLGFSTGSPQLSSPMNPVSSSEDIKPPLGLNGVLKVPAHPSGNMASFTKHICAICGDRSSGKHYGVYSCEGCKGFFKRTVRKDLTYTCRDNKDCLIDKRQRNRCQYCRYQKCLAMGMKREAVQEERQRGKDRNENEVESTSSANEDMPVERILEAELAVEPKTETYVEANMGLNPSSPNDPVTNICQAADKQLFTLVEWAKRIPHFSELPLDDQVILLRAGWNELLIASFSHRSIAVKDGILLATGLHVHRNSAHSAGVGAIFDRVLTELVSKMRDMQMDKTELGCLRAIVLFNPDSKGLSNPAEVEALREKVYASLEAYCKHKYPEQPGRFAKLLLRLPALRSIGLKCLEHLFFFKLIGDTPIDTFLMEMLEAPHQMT
Chain of human RAR-related Orphan Receptor gamma (RORg), RORC (gene 6097) (P51449 whole entry, looked up, the tested form may be a part): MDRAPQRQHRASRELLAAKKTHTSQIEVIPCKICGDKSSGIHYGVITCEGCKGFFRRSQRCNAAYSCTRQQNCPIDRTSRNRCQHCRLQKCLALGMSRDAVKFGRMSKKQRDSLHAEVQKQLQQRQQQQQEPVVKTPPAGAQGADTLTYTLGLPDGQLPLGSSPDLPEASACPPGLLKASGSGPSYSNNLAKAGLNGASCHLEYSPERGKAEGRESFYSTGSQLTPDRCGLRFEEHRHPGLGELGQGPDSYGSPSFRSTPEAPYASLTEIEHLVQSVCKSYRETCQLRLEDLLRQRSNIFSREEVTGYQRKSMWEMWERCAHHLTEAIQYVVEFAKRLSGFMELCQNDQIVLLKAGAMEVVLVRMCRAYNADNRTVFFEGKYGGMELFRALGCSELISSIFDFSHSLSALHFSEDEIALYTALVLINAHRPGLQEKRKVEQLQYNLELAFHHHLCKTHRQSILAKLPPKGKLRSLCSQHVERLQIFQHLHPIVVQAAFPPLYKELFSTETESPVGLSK
Chain of E-selectin (Homo sapiens) (P16581 whole entry, looked up): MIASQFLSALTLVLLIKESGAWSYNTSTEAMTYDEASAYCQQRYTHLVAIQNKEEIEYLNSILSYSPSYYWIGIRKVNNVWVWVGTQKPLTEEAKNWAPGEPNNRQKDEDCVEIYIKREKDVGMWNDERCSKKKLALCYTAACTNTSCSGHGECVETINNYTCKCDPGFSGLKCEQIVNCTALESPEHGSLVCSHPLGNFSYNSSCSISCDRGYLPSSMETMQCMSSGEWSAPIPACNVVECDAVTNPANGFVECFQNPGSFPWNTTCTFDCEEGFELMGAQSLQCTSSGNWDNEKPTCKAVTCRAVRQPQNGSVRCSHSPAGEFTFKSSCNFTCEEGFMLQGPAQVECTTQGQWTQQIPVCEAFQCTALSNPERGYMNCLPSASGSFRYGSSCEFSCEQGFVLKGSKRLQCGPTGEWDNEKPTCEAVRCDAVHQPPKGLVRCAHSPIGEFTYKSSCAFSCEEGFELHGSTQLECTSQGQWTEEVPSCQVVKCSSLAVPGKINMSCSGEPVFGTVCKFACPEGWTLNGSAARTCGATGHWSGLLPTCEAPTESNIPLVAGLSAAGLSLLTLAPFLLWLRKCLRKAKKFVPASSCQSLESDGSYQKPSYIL
Chain of human Retinoid X Receptor beta (RXRb), RXRB (gene 6257) (P28702 whole entry, looked up, the tested form may be a part): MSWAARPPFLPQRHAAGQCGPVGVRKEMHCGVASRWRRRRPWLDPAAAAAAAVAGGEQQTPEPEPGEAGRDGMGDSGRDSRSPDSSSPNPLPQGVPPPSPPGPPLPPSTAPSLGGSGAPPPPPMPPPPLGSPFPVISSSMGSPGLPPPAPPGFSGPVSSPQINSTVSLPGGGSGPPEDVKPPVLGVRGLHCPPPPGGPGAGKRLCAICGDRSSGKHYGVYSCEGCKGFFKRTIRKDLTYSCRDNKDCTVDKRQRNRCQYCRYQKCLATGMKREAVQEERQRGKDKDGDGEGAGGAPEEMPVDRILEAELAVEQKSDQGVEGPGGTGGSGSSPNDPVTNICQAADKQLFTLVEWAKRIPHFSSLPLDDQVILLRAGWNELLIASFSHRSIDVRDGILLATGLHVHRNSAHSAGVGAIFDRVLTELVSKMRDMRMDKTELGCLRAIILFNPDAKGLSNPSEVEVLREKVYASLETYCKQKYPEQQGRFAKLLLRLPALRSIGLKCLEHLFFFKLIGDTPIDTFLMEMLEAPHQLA
Chain of human Thyroid Receptor alpha (THRa1), THRA (gene 7067) (P10827 whole entry, looked up, the tested form may be a part): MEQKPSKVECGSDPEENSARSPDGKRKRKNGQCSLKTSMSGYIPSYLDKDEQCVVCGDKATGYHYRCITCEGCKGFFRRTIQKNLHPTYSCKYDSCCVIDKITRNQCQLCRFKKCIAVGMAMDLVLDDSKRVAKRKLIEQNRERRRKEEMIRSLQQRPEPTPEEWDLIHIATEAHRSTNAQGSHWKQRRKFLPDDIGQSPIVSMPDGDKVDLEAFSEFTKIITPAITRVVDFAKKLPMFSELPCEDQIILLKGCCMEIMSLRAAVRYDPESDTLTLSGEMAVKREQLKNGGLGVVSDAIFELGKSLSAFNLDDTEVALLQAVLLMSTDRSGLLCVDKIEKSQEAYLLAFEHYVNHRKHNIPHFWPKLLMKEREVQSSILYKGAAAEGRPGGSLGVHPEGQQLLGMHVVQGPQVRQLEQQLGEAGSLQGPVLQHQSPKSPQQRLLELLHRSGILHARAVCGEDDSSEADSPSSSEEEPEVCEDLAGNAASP

With `CN(C)c1ccc(C(=N)c2ccc(N(C)C)cc2)cc1`, the compound was called inactive in assay [1], in assay [2] and in assay [3].
On to `NC(=O)C1CO1` (configuration not stated), for which the outcome in assay [1] and in assay [2] was inactive.
As to `Cc1ccc(N/N=c2\c(=O)cc/c(=N/Nc3ccc(S(=O)(=O)O)cc3)c2=O)c(C)c1`, the call in [1] and in assay [2] was inactive.
`CC(=O)OC(C)C`: the compound was classed as inactive in assay [1] and in [2].
For `Cc1c(C)c([N+](=O)[O-])c(C(C)(C)C)c([N+](=O)[O-])c1C`, the outcome in assay [1] was inactive. In assay [2], the AC50 (in general, the concentration at which the activity in the assay is half-maximal) is 12.7 µM (active).
Regarding `C=C[Si](C)(C)O[Si](C)(C)C=C`, the compound was classed as inactive in assay [1] and in assay [2].
Regarding `CC(C)(C)c1n[nH]c(=O)n(N)c1=O`, the compound was classed as inactive in assay [1] and in [2].
As for `Cc1ccc(C(C)(C)C)cc1`, the compound was classed as inactive in assay [1], in assay [2] and in assay [3].
Regarding `O=C1OC(=O)c2cc(Oc3ccc4c(c3)C(=O)OC4=O)ccc21`, the result in assay [1], in [2] and in assay [3] was inactive.
In the case of `O=C1CCCC1`, the result in assay [1], in [2], in [3] and in assay [4] was inactive.
For the compound `Cc1cccc(N)n1`, the compound was called inactive in assay [1] and in assay [2].
`CCCCCCCCCCOC(C)=O`: the outcome in assay [1], in assay [2] and in assay [3] was inactive.
In the case of `CCCOC(=O)CCCCC(=O)OCCC`, the outcome in [1], in [2] and in assay [3] was inactive.
With `CC1=NN(c2cc(S(=O)(=O)O)ccc2Cl)C(=O)C1N=Nc1ccccc1` (configuration not stated), the compound was called inactive in assay [1] and in assay [2].
For the compound `CCOC(=O)[C@H](C)O`, the result in [1], in [2] and in assay [3] was inactive.
In the case of `CC=CCO`, the compound was called inactive in assay [1], in assay [2], in assay [3] and in assay [4].
Regarding `Cc1ccc(N)c([N+](=O)[O-])c1`, the compound was classed as inactive in assay [1], in [2] and in assay [3].
With `COc1c2ccoc2cc2oc(=O)ccc12`, the result in assay [1], in [2], in [3] and in assay [4] was inactive.
For `Nc1ccc(Cl)cc1Cl`, the compound was classed as inactive in assay [1], in [2] and in assay [3].
`Cc1cc(=O)n(-c2ccccc2)n1C`: the compound was classed as inactive in assay [1], in assay [2], in [3] and in [4].
For `NC(=O)NNC(N)=O`, the call in [1] and in assay [2] was inactive.
Regarding `CNC(=S)NN`, the compound was classed as inactive in assay [1], in [2], in assay [3] and in [4].
For the compound `CC(=O)Oc1ccc(C)cc1`, the compound was classed as inactive in assay [1], in [2] and in assay [3].
`CC(C)(C)c1ccc(N)cc1`: the compound was called inactive in assay [1], in assay [2] and in assay [3].
Consider `CNC(=S)N(C)C`, for which the outcome in [1], in [2] and in [3] was inactive.
For the compound `C1=CCCC1`, the compound was called inactive in assay [1], in assay [2], in assay [3] and in assay [4].
Regarding `Nc1ccc2cc3ccccc3cc2c1`, the call in assay [1] and in [2] was inactive.
Turning to `C=C(C)CCO`, the outcome in assay [1], in assay [2] and in [4] was inactive. In assay [3], the AC50 is 63.9 µM (active).
With `CCCNC(=O)NS(=O)(=O)c1ccc(Cl)cc1`, the outcome in assay [1] and in assay [2] was inactive.
As to `CCCC(=O)OCc1ccccc1`, the compound was called inactive in assay [1] and in [2].
In the case of `CC1=CC[C@H](C(C)C)C=C1`, the outcome in assay [1] and in assay [2] was inactive. In assay [3], the AC50 was 40.2 µM (active).
`CC1(C)[C@H]2CC[C@]1(C)C(=O)C2`: the call in assay [1] and in [2] was inactive.
Take `O=c1n(CCO)c(=O)n(CCO)c(=O)n1CCO`: the compound was called inactive in assay [1] and in assay [2].
For the compound `O=C1c2ccccc2C(=O)C1c1nc2ccccc2c(Br)c1O`, the call in assay [1], in assay [2] and in assay [3] was inactive.
Consider `C[C@]12CCC(=O)C=C1CC[C@@H]1[C@@H]2C(=O)C[C@@]2(C)[C@H]1CC[C@]2(O)C(=O)CO`, for which the outcome in assay [1], in assay [2] and in assay [3] was inactive.
In the case of `NC(=O)N=NC(N)=O`, the result in [1] and in assay [2] was inactive.
Consider `OCCNCc1ccccc1`, for which the call in assay [1] and in assay [2] was inactive.
For `C=C(C)[C@H]1CC=C(C)CC1`, the compound was called inactive in assay [1], in assay [2] and in [3].
As for `CC(C)(C)C(=O)CCc1ccc(Cl)cc1`, the compound was classed as inactive in [1], in [2], in assay [3] and in assay [4].
With `O=Nc1ccc(O)cc1`, the compound was called inactive in assay [1], in [2], in assay [3], in assay [4], in assay [5] and in assay [6]. Besides, the outcome in assay [7], in assay [8], in [9] and in assay [10] was inactive.
Regarding `c1ccc2c(c1)ccc1cc3c(ccc4ccccc43)cc12`, the result in [1], in assay [2], in assay [3], in [4], in [5] and in assay [6] was inactive. The outcome in [7], in assay [8], in assay [9] and in assay [10] was inactive.
Regarding `CCCCCCC1(C)CCC(=O)O1` (configuration not stated), the call in [1] and in assay [3] was inactive.
As to `CCCCC(CC)COC(=O)c1ccccc1O` (configuration not stated), the result in assay [1], in assay [2], in [6] and in assay [10] was inactive. Moreover, the AC50 in [5] is 10 µM (active); in assay [7] it was 15.9 µM (active); in assay [8] it was 18.1 µM (active); in assay [9], 10 µM (active).
For `c1ccc(CCCc2ccncc2)cc1`, the outcome in assay [1], in assay [2], in [3] and in [4] was inactive.
For the compound `COCCCOCCCOC`, the result in [1] and in assay [3] was inactive.
As for `C[Si](C)(C)O[Si](O)(O)O`, the call in assay [1] and in assay [3] was inactive.
As to `C=CC(=O)OCCOC(=O)C=C`, the call in [1], in [2] and in [3] was inactive. The AC50 in assay [4] was 26.9 µM (active).
As to `CC(C)=CCC/C(C)=C\C#N`, the outcome in [1] and in assay [3] was inactive.
On to `CCOc1nc(F)cc2nc(S(=O)(=O)Nc3c(Cl)cccc3C(=O)OC)nn12`, for which the call in assay [1], in [2], in [3], in [5], in assay [6] and in assay [7] was inactive. Further, the result in assay [8], in [9] and in assay [10] was inactive.
